The text below walks through data of PubChem BioAssay (NCATS).

SMILES strings stand for the structures. Where “and” joins values, the source holds several entries; their conditions need not be identical. Identical values can stand only once. Records with an inconclusive call do not appear. A structure can be active in one record and inactive in another. A number with no mark means an inactive call. Calls of active or inactive are those of the source. Calls come from the whole dose curve; as a rule, active = well fitted inhibition curve with a large enough effect; inconclusive = small, poorly fitted or top-dose-only effect; inactive = flat fitted curve, though single readings scatter.
% is set by controls: 0 for no effect and ±100 for the full control effect; potency is the fitted concentration of half-maximal effect.

One experiment in a line: Drug repurposing screens with cells derived from glioblastoma tumor samples (AID 1345199). Note: nearly all actives have a fitted effect of over 40% in size. The conditions noted are these: GBM patient neurospheres viability, ATP luminescence, 48 h; at 46.1 µM (top of the series); tumour line C. The gist of the method:
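Four patient lines of CD133+ GBM neurospheres were screened at several concentrations; hits were retested in those lines plus three slower-growing GBM lines, using 48-hour treatment and ATP-based viability.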
Regarding `O=C(O)Cc1ccccc1Oc1ccc(Cl)cc1Cl`, the activity, negative = cell killing is 1.53%.

For the compound `C[N+](C)(CCOc1ccccc1)Cc1cccs1`, the activity, negative = cell killing was -14.1%.

Regarding `CC(=O)CC/C=C(\C)CC/C=C(\C)CC/C=C(\C)CCC=C(C)C`, the activity, negative = cell killing is 4.26%.

In the case of `CN(CC1(C)CCCO1)S(=O)(=O)c1ccc(Cl)c(S(N)(=O)=O)c1` (stereo not given), the activity, negative = cell killing is 16.1%.

As for `CCCCCC1Nc2cc(C(F)(F)F)c(S(N)(=O)=O)cc2S(=O)(=O)N1` (stereo not given), the activity, negative = cell killing is -6.63%.

Turning to `CC(=O)N(CC(O)CO)c1c(I)c(C(=O)NCCO)c(I)c(C(=O)NCC(O)CO)c1I` (stereo not given), the activity, negative = cell killing is -5.5%.

For the compound `COc1cc(C(=O)OC(COCCC(C)C)CN2CCOCC2)cc(OC)c1OC` (stereo not given), the activity, negative = cell killing is -4.89%.

`CC(=O)Nc1ccc(S(=O)(=O)Nc2cc(C)on2)cc1`: the activity, negative = cell killing was -0.236%.

For `C[N+]1(CC2COC(c3ccccc3)(c3ccccc3)O2)CCCCC1` (stereo not given), the activity, negative = cell killing was -16.6%.

Take `Cn1cc(S(C)=O)c(=O)c2ccc(F)cc21` (stereo not given): the activity, negative = cell killing is -1.4%.

For the compound `CC(CCc1ccc2c(c1)OCO2)NN` (stereo not given), the activity, negative = cell killing was -0.872%.

As for `CO[C@]1(NC(=O)CSC(F)F)C(=O)N2C(C(=O)O)=C(CSc3nnnn3CCO)CO[C@H]21`, the activity, negative = cell killing is -14%.

`O=C(COCCOCCOCC(=O)Nc1c(I)cc(I)c(C(=O)O)c1I)Nc1c(I)cc(I)c(C(=O)O)c1I`: the activity, negative = cell killing is 15.8%.

As for `O=S(=O)(O)c1ccc2nc(-c3ccccc3)[nH]c2c1`, the activity, negative = cell killing was -23.9%.

In the case of `CCc1cc(S(=O)(=O)O)c2cc(C(C)C)cccc1-2`, the activity, negative = cell killing is -1.11%.

As for `O=C(Oc1ccccc1)c1ccccc1O`, the activity, negative = cell killing was -8.91%.

Regarding `CC(=O)OCC(=O)Nc1cc(C#N)cc(NC(=O)COC(C)=O)c1Cl`, the activity, negative = cell killing is -3.42%.

In the case of `Nc1c(NC/C=C\COc2cc(CN3CCCCC3)ccn2)c(=O)c1=O`, the activity, negative = cell killing is 3.18%.

For `C[C@@H](C1=C(CCN(C)C)Cc2ccccc21)c1ccccn1`, the activity, negative = cell killing is -5.63%.

For the compound `O=C1[C@@H]2[C@H]3CC[C@H](C3)[C@@H]2C(=O)N1CCCCN1CCN(c2ncccn2)CC1`, the activity, negative = cell killing was -10.5%.

Turning to `C[C@]12CCC(=O)C=C1CC[C@@H]1[C@@H]2[C@@H](O)C[C@@]2(C)[C@H]1CC[C@]2(O)C(=O)COC(=O)CCC(=O)O`, the activity, negative = cell killing is -2.87%.

In the case of `O=[N+]([O-])c1nccn1CO[C@@H](CO)[C@H](O)CO`, the activity, negative = cell killing was -8.18%.

Regarding `OC[C@]1(O)OC[C@@H](O)[C@H](O)[C@@H]1O`, the activity, negative = cell killing was 12.8%.

As to `CCN(CC)CCNC(=O)c1ccc(NS(C)(=O)=O)cc1`, the activity, negative = cell killing was -3.28%.

Regarding `CC(=O)O[C@@H]1C(=O)O[C@@H]2[C@H]1OC(=O)[C@@H]2OC(C)=O`, the activity, negative = cell killing was -4%.

Consider `CCOC(=O)NNc1nncc2ccccc12`, for which the activity, negative = cell killing is -13.4%.

Turning to `C[N+]1(C)CCC(OC(=O)C(O)(c2ccccc2)C2CCCC2)C1` (stereo not given), the activity, negative = cell killing is -3.15% and -15.3%.

Turning to `COc1cc(C(=O)NC2CCCNC2)cc(OC)c1OC` (stereo not given), the activity, negative = cell killing is 15.7%.

The same experiment, now with this note: GBM patient neurospheres viability, ATP luminescence, 48 h; at 91.6 µM (top of the series); tumour line A.
Take `c1ccc2occc2c1`: the activity, negative = cell killing is -19.3%.

For the compound `Brc1ccccc1-c1ccccc1`, the activity, negative = cell killing is -21.1%.

With `CN1C(=O)c2ccccc2C1=O`, the activity, negative = cell killing was -18.9%.

For the compound `C1=CC2C3C=CC(C3)C2C1` (stereo not given), the activity, negative = cell killing is -19.8%.

The experiment is the same for the next values; noted with them: GBM patient neurospheres viability, ATP luminescence, 48 h; at 91.6 µM (top of the series); tumour line B.
Take `c1ccc2occc2c1`: the activity, negative = cell killing was -4.88%.

Take `CC(C)C(C)(C)C(C)(C)C(C)(C)S`: the activity, negative = cell killing was -9.39%.

On to `Brc1ccccc1-c1ccccc1`, for which the activity, negative = cell killing was -9.1%.

Regarding `CN1C(=O)c2ccccc2C1=O`, the activity, negative = cell killing is -9.87%.

As for `C1=CC2C3C=CC(C3)C2C1` (stereo not given), the activity, negative = cell killing was -14.6%.

Staying with this experiment, now noted: GBM patient neurospheres viability, ATP luminescence, 48 h; at 91.6 µM (top of the series); tumour line D.
Regarding `c1ccc2occc2c1`, the activity, negative = cell killing was -16%.

Consider `CC(C)C(C)(C)C(C)(C)C(C)(C)S`, for which the activity, negative = cell killing was -2.43%.

In the case of `Brc1ccccc1-c1ccccc1`, the activity, negative = cell killing was -21.1%.

Take `CN1C(=O)c2ccccc2C1=O`: the activity, negative = cell killing was -20.8%.

`C1=CC2C3C=CC(C3)C2C1` (stereo not given): the activity, negative = cell killing is -19.1%.

The same experiment, now with this note: GBM patient neurospheres viability, ATP luminescence, 48 h; at 99.2 µM (top of the series); tumour line C.
`c1ccc2occc2c1`: the activity, negative = cell killing was 4.01%.

For `CC(C)C(C)(C)C(C)(C)C(C)(C)S`, the activity, negative = cell killing is -11.4%.

As to `Brc1ccccc1-c1ccccc1`, the activity, negative = cell killing is 6.63%.

For `CN1C(=O)c2ccccc2C1=O`, the activity, negative = cell killing is 6.36%.

Take `C1=CC2C3C=CC(C3)C2C1` (stereo not given): the activity, negative = cell killing is 15.3%.

The same experiment, now with this note: GBM patient neurospheres viability, ATP luminescence, 48 h; tumour line A.
For `CC(C)C(C)(C)C(C)(C)C(C)(C)S`, the Potency is 28.2 µM (active).

On to `CO/N=C(/C(=O)N[C@@H]1C(=O)N2C(C(=O)[O-])=C(C[n+]3ccn4ncccc43)CS[C@H]12)c1nsc(N)n1`, for which the Potency is 8.91 µM (active).

For the compound `Cc1cccc(N(C)C(=S)Oc2ccc3c(c2)CCC3)c1`, the Potency is 17.8 µM (active).

For `N#C/C(=C1/SC[C@@H](c2ccc(Cl)cc2Cl)S1)n1ccnc1`, the Potency is 11.2 µM (active) and 20 µM (active).

For the compound `C[C@@H](C1=C(CCN(C)C)Cc2ccccc21)c1ccccn1`, the Potency was 17.8 µM (active).

With `CC1CC(=O)NN=C1c1ccc(NCC(C)(C)NCC(O)COc2cc(Cl)ccc2C#N)cc1` (stereo not given), the Potency was 1.78 µM (active).

As to `O=C1[C@@H]2[C@H]3CC[C@H](C3)[C@@H]2C(=O)N1CCCCN1CCN(c2ncccn2)CC1`, the Potency was 12.6 µM (active).

As to `C[N+]1(C)CCC(OC(=O)C(O)(c2ccccc2)C2CCCC2)C1` (stereo not given), the Potency is 11.2 µM (active).
